The list is not random: actives were taken first. Their share in the collection is about 19%.
TDP1 cell noCPT: qHTS for Inhibitors of human tyrosyl-DNA phosphodiesterase 1 (TDP1): qHTS in cells in absence of CPT. DT40 Tdp1-/- hTDP1 cells, no CPT, ATP luminescence, 48 h. Potency, µM (top dose mostly 46.2 µM), without a hit: at the highest dose activity change, negative = growth inhibition, usual class: inhibitors. 420,000 compounds, 15% hits. AID 686978, 2013; note: potency is the fitted concentration of half-maximal effect; nearly all actives have a fitted effect of over 55% in size
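Readout: luminescence from CellTiter-Glo after 30 min in the dark at RT. Cells: DT40 Tdp1-/- with stable hTDP1, 400/well. Exposure: compounds alone, ≥48 hr, 37 °C.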
DT40 TDP1 CPT: growth inhibition of DT40 Tdp1-/-;hTDP1 cells with camptothecin (screen for TDP1 inhibitors). chicken DT40 Tdp1-/-;hTDP1 cells + 20 nM CPT, ATP luminescence, 48 h. Potency, µM (series often up to 46.2 µM), for inactives: at the highest dose activity change, negative = growth inhibition, actives largely listed as inhibitors. 420,000 compounds, 12% hits. AID 686979; note: potency is the fitted concentration of half-maximal effect; nearly all actives have a fitted effect of over 55% in size
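Chicken DT40 Tdp1-/- cells stably complemented with human TDP1 were seeded at 400 cells/well in medium containing 20 nM camptothecin, exposed to pin-transferred compounds, and grown at 37 °C for at least 48 hr. Viability was read as ATP luminescence.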
HT1080NT lethal: kills 2HG-producing HT-1080-NT fibrosarcoma cells. Potency, µM (titrated, usually from 46.1 µM), for the others: at the top dose activity, negative = less viability, hits mostly cytotoxic. HT-1080-NT fibrosarcoma viability, CellTiter-Glo ATP luminescence, 48 h. AID 686970. 360,000 compounds, 1.6% hits;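 note: NT is the 2HG producing partner of a matched IDH1 knockdown line; potency is the fitted concentration of half-maximal effect; 0% = DMSO-treated cells and -100% = media-only wells without cells; nearly all actives have a fitted effect of over 55% in size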
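Viability by CellTiter-Glo luminescence after 48 h compound exposure at 37C of HT-1080-NT cells (750/well, RPMI, 5% FBS). % activity scaled between DMSO wells and medium-only wells, then curve-fitted and categorized by curve class.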
IL1B secr inh: blocks inflammasome-driven IL-1 beta release; THP-1 LPS/ATP IL-1B secretion, AlphaLISA, 16 h; active compounds read low; activity change, % at 57.5 µM; 360,000 compounds, 4.7% hits; in the data active = activity change below about -50%; inconclusive = mostly about -30% to -49%
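THP-1 cells pretreated 1 hr with compounds (up to 57.5 uM final), then stimulated with LPS (250 ng/mL final) plus ATP (1.25 mM final); secreted IL-1B measured by AlphaLISA after 16 hr, decreased signal indicating inhibition.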
HT1080 IDH1KD tx: toxicity to HT-1080 IDH1 knockdown cells (counter line); Potency, µM (highest dose often 46.1 µM), without a hit: top-dose activity, negative = toxicity, most hits filed as cytotoxic; 360,000 compounds, 2% hits; HT-1080 IDH1 knockdown viability, ATP luminescence, 48 h;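 note: potency is the fitted concentration of half-maximal effect; 0% = DMSO wells and -100% = cell-free medium wells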
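IDH1KD HT-1080 cells, 750/well, RPMI + 5% FBS; compound pinned after 2 h settling; 48 h, 37 °C; CellTiter-Glo luminescence; % activity normalised to DMSO and no-cell wells; curves fitted, classed by r2 and efficacy.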
An asterisk follows results filed as active. Unless noted, calls come from the whole dose curve; as a rule, active = well fitted curve in the direction sought with a large enough effect; inconclusive = small, poorly fitted or top-dose-only effect, or another doubt; inactive = no such curve, though single readings can be large; an effect the other way counts as inactive or inconclusive. Unless noted, % is set by controls: 0 for no effect and ±100 for the full control effect.

How did CCCCCn1c(=O)[nH]c2cc(C(=O)NCCN3CCC(C)CC3)ccc2c1=O do in these assays?
TDP1 cell noCPT: inconclusive; DT40 TDP1 CPT: -4%; HT1080NT lethal: 3%; IL1B secr inh: -4; HT1080 IDH1KD tx: 10%

How did CC(C)CCNC(=O)c1ccc(Cn2c(SCC(N)=O)nc3ccccc3c2=O)cc1 do in these assays?
TDP1 cell noCPT: -27%; DT40 TDP1 CPT: -23%

Results for COc1ccccc1C(=O)NC(=O)COC(=O)c1cnccn1 ?
TDP1 cell noCPT: 7%; DT40 TDP1 CPT: -4%; HT1080NT lethal: 9%; IL1B secr inh: -10; HT1080 IDH1KD tx: 12%

What do the screens show for `CC1CN(c2nc3ccccc3nc2SCC(=O)Nc2ccc(F)cc2)CC(C)O1` (stereo unspecified)?
TDP1 cell noCPT: inconclusive; DT40 TDP1 CPT: 15µM*; HT1080NT lethal: 0%; IL1B secr inh: -26; HT1080 IDH1KD tx: -10%

What do the screens show for `O=c1oc2ccccc2cc1-c1csc(Cc2nc(-c3ccc(Cl)cc3)cs2)n1`?
TDP1 cell noCPT: 26µM*; DT40 TDP1 CPT: inconclusive; HT1080NT lethal: 1%; IL1B secr inh: 8; HT1080 IDH1KD tx: -11%

What do the screens show for `CN1/C(=C\C=Nc2cc(S(=O)(=O)N3CCOCC3)ccc2N2CCOCC2)C(C)(C)c2ccccc21`?
TDP1 cell noCPT: 21µM*; DT40 TDP1 CPT: inconclusive; HT1080NT lethal: -2%; IL1B secr inh: -6; HT1080 IDH1KD tx: 3%

Results for CCC(c1c(C)[nH]oc1=O)c1c(C)[nH]oc1=O ?
TDP1 cell noCPT: -1%; DT40 TDP1 CPT: -3%; HT1080NT lethal: 11%; IL1B secr inh: 10; HT1080 IDH1KD tx: 1%

Results for Cc1cccc(-n2ncc3c2CCCC3NC(=O)c2cccs2)c1C (stereo unspecified) ?
TDP1 cell noCPT: 18µM*; DT40 TDP1 CPT: inconclusive; HT1080NT lethal: -12%; IL1B secr inh: 1; HT1080 IDH1KD tx: -27%

How did O=C(CSc1nc(Nc2ccccc2)nc(N2CCOCC2)n1)NC1CCCCC1 do in these assays?
TDP1 cell noCPT: inconclusive; DT40 TDP1 CPT: inconclusive; HT1080NT lethal: -8%; IL1B secr inh: -6; HT1080 IDH1KD tx: -6%

What do the screens show for `CN(c1ccc(Cl)cc1)c1cc(=O)n(C)c2ccccc12`?
TDP1 cell noCPT: inconclusive; DT40 TDP1 CPT: 13µM*; HT1080NT lethal: inconclusive; IL1B secr inh: 2; HT1080 IDH1KD tx: inconclusive

How did COc1ccc(C2NC(=S)N3C(c4ccc(OC)cc4)NC(=S)N23)cc1 (stereo unspecified) do in these assays?
TDP1 cell noCPT: 16µM*; DT40 TDP1 CPT: inconclusive; HT1080NT lethal: 11%; IL1B secr inh: 0; HT1080 IDH1KD tx: 11%

Results for O=C(Nc1ccc2nc(SCC(=O)N3CCCC3)sc2c1)c1cccc(Br)c1 ?
TDP1 cell noCPT: 16µM*; DT40 TDP1 CPT: inconclusive

Results for CCOc1ccccc1NC(=O)C(=O)NCCC1=CCCCC1 ?
TDP1 cell noCPT: 6%; DT40 TDP1 CPT: -18%; HT1080NT lethal: 5%; IL1B secr inh: 36; HT1080 IDH1KD tx: 3%

What do the screens show for `CCOc1ccc(-n2ccnc(SCC(=O)Nc3cccc(OC)c3)c2=O)cc1`?
TDP1 cell noCPT: inconclusive; DT40 TDP1 CPT: inconclusive; HT1080NT lethal: 1%; IL1B secr inh: -4; HT1080 IDH1KD tx: -4%

How did COc1ccc(S(=O)(=O)N2CCCCCC2)cc1C(=O)N1CCN(c2ccccc2C)CC1 do in these assays?
TDP1 cell noCPT: 21µM*; DT40 TDP1 CPT: inconclusive; HT1080NT lethal: -2%; IL1B secr inh: -1; HT1080 IDH1KD tx: -15%

Results for COc1cc2c(cc1OC)CN(CC(=O)Nc1cccc(C(F)(F)F)c1)CC2 ?
TDP1 cell noCPT: inconclusive; DT40 TDP1 CPT: -53%; HT1080NT lethal: -1%; IL1B secr inh: 0; HT1080 IDH1KD tx: 1%

How did O=C(Nc1cccc(S(=O)(=O)Nc2ccc(Cl)cc2)c1)c1cc2c(s1)CCCC2 do in these assays?
TDP1 cell noCPT: inconclusive; DT40 TDP1 CPT: inconclusive; HT1080NT lethal: 21µM*; IL1B secr inh: -81*; HT1080 IDH1KD tx: 21µM*

Screens deposited in PubChem by National Center for Advancing Translational Sciences (NCATS).
